Results reported in PubChem BioAssay (EPA / NIEHS).
Values joined by “and” are separate entries in the source; they are usually repeats but may differ in a detail not shown here. Equal entries are not always repeated. The source holds several records for some structures; these can differ, active in one and inactive in another. Active and inactive are the calls of the source. The calls were made as follows: active = hit-call score of the fitted dose curve at least 0.9, where 1 is the maximum; inactive = score below 0.9.

Assays:
[1] = ATG_GLI_CIS: Attagene CIS-FACTORIAL HepG2 Assay for human Zinc Finger Protein GLI1 (AID 2282945); details: HepG2, Attagene cis-factorial reporter mRNA, GLI element; actives raise or lower the signal
Summary of the method: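 Bidirectional curve fits relative to DMSO, using reporter mRNA levels from RT-PCR plus capillary electrophoresis. Cells were HepG2 transiently carrying cis-regulated reporter constructs, harvested 24 h after dosing.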

[2] = target: Bile acid receptor (Homo sapiens) (UniProt Q96RI1); test: ATG_IR1_CIS: Attagene CIS-FACTORIAL HepG2 Assay for human Nuclear Receptor Subfamily 1 Group H Member 4 (NR1H4), IR1 submotif (AID 2282946); details: IR1 reporter transcription, actives raise or lower the signal
Summary of the method: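 Cells (human HepG2) carry transiently transfected cis-promoter reporter transcription units. Compounds are incubated 24 h, total RNA is reverse-transcribed and amplified, and labelled fragments are resolved by capillary electrophoresis. Curves use DMSO as baseline.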

[3] = ATG_GRE_CIS: Attagene CIS-FACTORIAL HepG2 Assay for human Glucocorticoid Response Elements (GRE) (AID 2282947); details: HepG2 GRE cis-reporter, Attagene multiplex mRNA; actives raise or lower the signal
Summary of the method: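 Transient MRTU transfection of human HepG2 liver cells; cis-regulated reporters report endogenous factors. 24 h dosing → RNA isolation → RT-PCR → 6-FAM primer extension → HpaI cut → CE fragment analysis. Bidirectional fit, DMSO negative control.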

[4] = ATG_ISRE_CIS: Attagene CIS-FACTORIAL HepG2 Assay for human Interferon Regulatory Factor 1 (IRF1) binding to an Interferon-Stimulated Response Element (ISRE) (AID 2282948); details: HepG2 ISRE cis-reporter (Attagene), mRNA transcription readout; actives raise or lower the signal
Summary of the method: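 Transfected HepG2 (multiple reporter transcription units, cis elements) dosed 24 h. RNA → oligo(dT) RT → PCR → 6-FAM primer extension → HpaI → CE. DMSO = negative control/baseline.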

[5] = ATG_M_32_CIS: Attagene CIS-FACTORIAL HepG2 Assay for M32 Transcription Factor (Internal Marker) (AID 2282949); details: HepG2 Attagene cis-factorial M32 reporter, mRNA; actives raise or lower the signal;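 also: background control marker of the multiplexed CIS panel rather than a real target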
Summary of the method: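 Fluorescent capillary electrophoresis peaks of HpaI-digested, FAM-labelled RT-PCR reporter products give the signal. Source: transiently transfected human liver HepG2 cells, 24 h after chemical dosing; bidirectional fitting against DMSO.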

[6] = ATG_M_06_CIS: Attagene CIS-FACTORIAL HepG2 Assay for M06 Transcription Factor (Internal Marker) (AID 2282950); details: HepG2 Attagene CIS-FACTORIAL M06 internal marker reporter; actives raise or lower the signal
Summary of the method: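 Steps: transfect HepG2 with multiplexed cis-element reporter constructs; dose chemical 24 h; extract RNA with DNase treatment; reverse-transcribe, PCR-amplify, 6-FAM label, HpaI digest; separate fragments by capillary electrophoresis. Activity fitted both directions versus DMSO.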

[7] = target: Hypoxia-inducible factor 1-alpha (Homo sapiens) (UniProt Q16665); test: ATG_HIF1a_CIS: Attagene CIS-FACTORIAL HepG2 Assay for human Hypoxia Inducible Factor 1 (HIF1A) (AID 2282951); details: HepG2 Attagene cis-factorial HIF1a reporter transcription; actives raise or lower the signal
Summary of the method: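 Cis-element reporter constructs were transiently transfected into HepG2 cells, which were treated for 24 h; reporter RNA was reverse-transcribed, amplified, labelled and resolved by capillary electrophoresis.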

[8] = target: Hepatocyte nuclear factor 6 (Homo sapiens) (UniProt Q9UBC0); test: ATG_HNF6_CIS: Attagene CIS-FACTORIAL HepG2 Assay for human Hepatocyte Nuclear Factor 6 (HNF6) (AID 2282952); details: HepG2 Attagene cis-factorial HNF6 reporter transcription; actives raise or lower the signal
Summary of the method: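 Cells are HepG2 carrying transiently transfected cis-promoter reporter units. Treatment lasts 24 h, after which reporter transcripts are reverse-transcribed, amplified, FAM-labelled and sized by capillary electrophoresis. DMSO serves as baseline.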

[9] = target: Heat shock factor protein 1 (Homo sapiens) (UniProt Q00613); test: ATG_HSE_CIS: Attagene CIS-FACTORIAL HepG2 Assay for human Heat Shock Transcription Factor 1 (HSE) (AID 2282953); details: HepG2 HSE cis-reporter, Attagene RNA transcription; actives raise or lower the signal
Summary of the method: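 Cells were transfected with cis-element-driven reporter constructs, dosed for 24 h, then total RNA was reverse-transcribed and reporter cDNA amplified, FAM-labelled and digested with HpaI. Fragments were resolved by capillary electrophoresis; gain or loss was fitted against DMSO.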

[10] = ATG_MRE_CIS: Attagene CIS-FACTORIAL HepG2 Assay for human Metal Responsive Element (MRE) (AID 2282954); details: HepG2 MRE cis-reporter transcription, Attagene multiplex; actives raise or lower the signal
Summary of the method: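 Transient MRTU transfection of HepG2 (FuGene 6); 24 h dosing; total RNA → oligo(dT) RT, PCR, 6-FAM primer extension, HpaI cut, CE. Bidirectional fit vs DMSO.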

Measured: AC50

Sequence of Bile acid receptor (Homo sapiens) (Q96RI1 whole entry, looked up, the tested form may be a part): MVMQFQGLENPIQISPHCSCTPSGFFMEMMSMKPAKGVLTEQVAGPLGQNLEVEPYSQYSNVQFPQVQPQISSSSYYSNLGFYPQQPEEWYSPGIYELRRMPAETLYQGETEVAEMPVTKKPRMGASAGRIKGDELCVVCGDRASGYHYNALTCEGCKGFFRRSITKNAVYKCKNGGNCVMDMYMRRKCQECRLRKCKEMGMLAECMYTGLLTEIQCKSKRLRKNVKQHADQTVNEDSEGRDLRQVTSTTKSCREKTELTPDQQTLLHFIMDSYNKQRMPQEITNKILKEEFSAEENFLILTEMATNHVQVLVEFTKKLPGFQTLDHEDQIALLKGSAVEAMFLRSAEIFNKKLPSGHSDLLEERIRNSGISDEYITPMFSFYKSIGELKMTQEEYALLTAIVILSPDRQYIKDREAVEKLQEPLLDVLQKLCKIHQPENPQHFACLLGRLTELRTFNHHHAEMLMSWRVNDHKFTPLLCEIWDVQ
Sequence of Hepatocyte nuclear factor 6 (Homo sapiens) (Q9UBC0 whole entry, looked up): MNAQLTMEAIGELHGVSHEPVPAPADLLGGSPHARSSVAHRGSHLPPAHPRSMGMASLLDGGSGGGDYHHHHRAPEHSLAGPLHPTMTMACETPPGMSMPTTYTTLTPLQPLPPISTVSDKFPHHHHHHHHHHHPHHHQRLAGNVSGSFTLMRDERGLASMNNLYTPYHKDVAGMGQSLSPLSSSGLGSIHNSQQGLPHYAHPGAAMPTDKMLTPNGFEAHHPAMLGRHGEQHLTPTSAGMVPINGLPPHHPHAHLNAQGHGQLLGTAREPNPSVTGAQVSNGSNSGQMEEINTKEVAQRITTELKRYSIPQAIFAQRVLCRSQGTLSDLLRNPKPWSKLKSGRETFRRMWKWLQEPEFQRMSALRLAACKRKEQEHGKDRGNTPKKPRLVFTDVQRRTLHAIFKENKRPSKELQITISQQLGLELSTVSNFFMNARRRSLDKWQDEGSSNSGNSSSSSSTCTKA
Sequence of Heat shock factor protein 1 (Homo sapiens) (Q00613 whole entry, looked up, the tested form may be a part): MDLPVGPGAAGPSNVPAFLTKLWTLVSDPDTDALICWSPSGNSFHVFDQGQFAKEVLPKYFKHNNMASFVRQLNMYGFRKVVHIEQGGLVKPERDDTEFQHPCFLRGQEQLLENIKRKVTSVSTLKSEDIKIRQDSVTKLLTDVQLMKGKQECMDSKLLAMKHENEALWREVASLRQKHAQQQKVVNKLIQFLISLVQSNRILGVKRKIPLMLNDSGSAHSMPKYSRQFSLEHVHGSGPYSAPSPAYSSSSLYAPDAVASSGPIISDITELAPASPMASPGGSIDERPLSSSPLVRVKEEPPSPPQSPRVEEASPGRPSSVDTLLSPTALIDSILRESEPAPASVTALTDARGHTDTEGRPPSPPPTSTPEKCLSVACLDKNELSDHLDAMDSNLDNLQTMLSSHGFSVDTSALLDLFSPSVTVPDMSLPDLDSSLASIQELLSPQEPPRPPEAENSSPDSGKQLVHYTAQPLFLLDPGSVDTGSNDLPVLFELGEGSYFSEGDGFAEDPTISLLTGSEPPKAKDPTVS
Sequence of Hypoxia-inducible factor 1-alpha (Homo sapiens) (Q16665 whole entry, looked up): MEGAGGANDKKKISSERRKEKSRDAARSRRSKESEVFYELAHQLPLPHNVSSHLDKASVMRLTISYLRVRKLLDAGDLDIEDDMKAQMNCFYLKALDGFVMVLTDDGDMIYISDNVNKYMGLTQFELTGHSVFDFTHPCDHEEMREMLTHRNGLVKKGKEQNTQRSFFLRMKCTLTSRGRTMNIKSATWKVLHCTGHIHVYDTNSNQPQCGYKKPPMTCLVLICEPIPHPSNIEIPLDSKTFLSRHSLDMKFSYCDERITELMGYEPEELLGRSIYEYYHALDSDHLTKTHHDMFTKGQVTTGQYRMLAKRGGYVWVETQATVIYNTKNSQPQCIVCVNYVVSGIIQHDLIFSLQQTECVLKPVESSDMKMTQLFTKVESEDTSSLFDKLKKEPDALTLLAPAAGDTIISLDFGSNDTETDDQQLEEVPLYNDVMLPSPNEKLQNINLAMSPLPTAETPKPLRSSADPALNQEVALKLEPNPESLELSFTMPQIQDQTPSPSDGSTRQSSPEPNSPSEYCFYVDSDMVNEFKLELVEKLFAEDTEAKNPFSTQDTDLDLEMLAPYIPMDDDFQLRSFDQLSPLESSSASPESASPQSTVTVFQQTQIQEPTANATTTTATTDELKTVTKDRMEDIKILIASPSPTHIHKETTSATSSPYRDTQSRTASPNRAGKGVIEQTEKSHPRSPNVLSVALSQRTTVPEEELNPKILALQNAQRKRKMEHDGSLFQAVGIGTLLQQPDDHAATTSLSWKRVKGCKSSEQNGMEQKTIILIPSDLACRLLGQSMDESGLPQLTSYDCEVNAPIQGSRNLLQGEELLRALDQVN

CC(C)(C)CC(C)(C)c1ccc(O)c(-n2nc3ccccc3n2)c1
inactive: [1] | [2] | [3] | [4] | [5] | [6] | [7] | [8] | [9] | [10]

COc1cc(CCC(=O)CC(=O)CCc2ccc(O)c(OC)c2)ccc1O
active: [10] 76.4 µM
inactive: [1] | [2] | [3] | [4] | [5] | [6] | [7] | [8] | [9]

O=C(OCCOCCOC(=O)c1ccccc1)c1ccccc1
inactive: [1] | [2] | [3] | [4] | [5] | [6] | [7] | [8] | [9] | [10]

CCCOC(=O)c1ccc(O)cc1
inactive: [1] | [2] | [3] | [4] | [5] | [6] | [7] | [8] | [10]
active: [7] 176 µM | [10] 100 µM

CCC(=C(c1ccc(O)cc1)c1ccc(OCCN(C)C)cc1)c1ccccc1
active: [1] 11.2 µM | [2] 1.45 µM | [3] 13.1 µM | [4] 9.63 µM | [6] 11.7 µM | [7] 4.12 µM | [8] 11.1 µM | [10] 7.1 µM and 9.34 µM
inactive: [1] | [2] | [3] | [4] | [5] | [6] | [7] | [8] | [10]

OC1CCC(C2CCCCC2)CC1 (stereo not given)
inactive: [1] | [2] | [3] | [4] | [5] | [6] | [7] | [8] | [9] | [10]
active: [1] 70.6 µM | [2] 100 µM | [4] 73.8 µM and 81.2 µM | [7] 100 µM | [8] 154 µM | [10] 121 µM and 128 µM

CC(O)CO (stereo not given)
inactive: [1] | [2] | [3] | [4] | [5] | [6] | [7] | [8] | [9] | [10]

NCC(F)(F)C(F)(F)C(F)(F)C(F)(F)C(F)(F)C(F)(F)C(F)(F)F
inactive: [1] | [2] | [3] | [4] | [5] | [6] | [7] | [8] | [9] | [10]

CCCCOCCO
inactive: [1] | [2] | [3] | [4] | [5] | [6] | [7] | [8] | [9] | [10]

CC[C@H](c1ccc(O)cc1)[C@@H](CC)c1ccc(O)cc1
inactive: [1] | [2] | [3] | [4] | [5] | [6] | [8] | [10]
active: [2] 11.1 µM | [4] 11.1 µM and 17.2 µM | [10] 11.1 µM

Oc1cc2ccccc2c2ccccc12
inactive: [1] | [2] | [3] | [4] | [5] | [6] | [7] | [8] | [9] | [10]

Cc1oc(-c2ccccc2)nc1CCOc1ccc(C[C@H](Nc2ccccc2C(=O)c2ccccc2)C(=O)O)cc1
inactive: [1] | [3] | [4] | [5] | [6] | [8]
active: [2] 11 µM | [7] 17.6 µM | [9] 17.6 µM | [10] 20.8 µM

CN1CCN(c2ccccc2/C=C2\SCCN(c3ccc(Cl)c(Cl)c3)C2=O)CC1
inactive: [1] | [2] | [3] | [4] | [5] | [6] | [7] | [8] | [10]

Cc1cc(CCN2CCN(c3nsc4ccccc34)CC2)cc2c1NC(=O)CC2(C)C
active: [4] 8.79 µM | [10] 13.3 µM
inactive: [1] | [2] | [3] | [5] | [6] | [7] | [8] | [9]

O=C1OC2(c3ccccc31)c1cc(Br)c(O)c(Br)c1Oc1c2cc(Br)c(O)c1Br
active: [10] 76.3 µM
inactive: [1] | [2] | [3] | [4] | [5] | [6] | [7] | [8] | [9] | [10]

OCCC(F)(F)C(F)(F)C(F)(F)C(F)(F)C(F)(F)C(F)(F)C(F)(F)C(F)(F)F
active: [1] 59.2 µM | [4] 150 µM | [8] 171 µM | [10] 47.3 µM and 150 µM
inactive: [1] | [4] | [5] | [6] | [7] | [8]
